# Compounds with a hit are over-represented: about 14% of the library has one in this group of screens.
# Sm TGR block – inhibitors of Schistosoma mansoni thioredoxin glutathione reductase | 3% of 360,000 active | purified TGR, DTNB reduction, TNB absorbance 405 nm | AID 485364 | Potency, µM (titrated, usually from 114 µM), hits mostly inhibitors | Q962Y6; also: nearly all actives have a fitted effect of over 60% in size
#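 Kinetic colorimetric format: TGR-catalysed, NADPH-driven DTNB reduction monitored via TNB absorbance. Enzyme dispensed at 20 nM; compound exposure 15 min at room temperature before reaction start.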
# HCMV antiviral – inhibitors of human cytomegalovirus. HFF cells, HCMV-luciferase reporter, 72 h; active compounds read low. activity change, negative = inhibition, % at 57.5 µM. 4.5% of 410,000 active. AID 1259415; in the data active = activity change below about -60%; inconclusive = no clear call, values can overlap the other calls; inactive = above about -39%
#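 After 16 h attachment at 37C, HFF cells received test compound and HCMV-luciferase (1 PFU/cell); reporter luminescence read 72 h later, data normalized against buffer-only and known inhibitor Salinomycin.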
# Pf growth 96h – P. falciparum growth inhibition at 96 hour, primary screen for plastid delayed-death inhibitors; P. falciparum luciferase reporter growth, 96 h; Potency, µM (highest dose often 28.7 µM), actives largely listed as inhibitors; 6.9% of 320,000 active
#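 P. falciparum expressing integrated firefly luciferase grown in erythrocytes (2% hematocrit, 0.05% parasitemia final) with compounds for 96 hours at 37 C, 5% CO2. Growth inhibition read as loss of luminescence after adding luciferase detection reagent.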
# Giardia FBPA inh – inhibitors of Giardia lamblia fructose-1,6-bisphosphate aldolase; AID 2451; purified Giardia FBPA; 0.71% of 290,000 active; A8B2U2; Potency, µM (titrated, usually from 59.6 µM), hits mostly inhibitors; also: nearly all actives have a fitted effect of over 55% in size
# Target sequence (A8B2U2 whole entry, looked up): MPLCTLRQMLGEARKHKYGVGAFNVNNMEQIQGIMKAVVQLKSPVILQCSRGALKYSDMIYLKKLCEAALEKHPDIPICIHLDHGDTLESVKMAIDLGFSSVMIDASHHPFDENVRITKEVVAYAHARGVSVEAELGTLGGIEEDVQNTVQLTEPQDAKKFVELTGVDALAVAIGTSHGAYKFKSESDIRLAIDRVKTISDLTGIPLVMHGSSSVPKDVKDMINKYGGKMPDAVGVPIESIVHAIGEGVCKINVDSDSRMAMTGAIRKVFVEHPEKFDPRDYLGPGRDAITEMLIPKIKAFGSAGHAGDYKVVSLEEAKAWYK
#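 40 nM FBPA preincubated 10 min at RT with compound (up to 57.5 uM final), then substrate plus GAPDH/TPI/NAD/arsenate coupling and diaphorase/resazurin added. Fluorescence read after 20 min at RT, 525/598 nm.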
# Pf growth 48h – inhibits P. falciparum growth in the first generation, 48 h; P. falciparum luciferase growth in erythrocytes, 48 h; Potency, µM (top dose mostly 28.7 µM), usual class: inhibitors; 5.9% of 310,000 active
#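 A one-generation exposure of luciferase-tagged malaria parasites in RPMI 1640/Albumax erythrocyte culture, 37 C and 5% CO2. Inhibition is inferred from decreased luminescence after adding detection reagent.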
# Numbers stand for hits; – = inactive; ? = inconclusive; · = no result shown. Unless noted, calls follow the shape of the dose curve; as a rule, active = well fitted curve in the direction sought with a large enough effect; inconclusive = small, poorly fitted or top-dose-only effect, or another doubt; inactive = no such curve, though single readings can be large; an effect the other way counts as inactive or inconclusive.
SMILES,Sm TGR block,HCMV antiviral,Pf growth 96h,Giardia FBPA inh,Pf growth 48h
Cn1nc(CC#N)c2c(=N)n(N)cnc21,·,–,·,·,·
C=C1C(=O)OC2CC1C(OC(C)=O)CC(C)=CCCC(C)=CCC[C@@]2(C)O (some centres undefined),·,·,·,–,·
COC(=O)CCCC1=CC2=CC(=O)C(C)(OC(=O)c3cccs3)C(=O)C2=CN1CCc1c[nH]c2ccccc12 (centres undefined),?,–,10µM,0.45µM,8.3µM
CC(=O)c1ccccc1NC(C(=O)NCc1ccccc1)C(C)C (centres undefined),·,–,·,·,·
Cc1cc(C)c(NC(=O)Cn2nnc(-c3nc(-c4ccccc4)no3)c2N)c(C)c1,–,–,·,·,·
Fc1ccc(Oc2nc(-c3ccccn3)nc3ccccc23)cc1,–,?,4.7µM,–,1.7µM
CC(C)C(c1nnnn1Cc1ccccc1)N(CCCO)Cc1cc2cc3c(cc2[nH]c1=O)OCO3 (centres undefined),?,–,–,–,7.38µM
COc1ccc(CNC(=O)c2cnc(N3CCOCC3)c3ccccc23)cc1,–,-109,·,·,·
CC(C)c1ccc(CN(Cc2ccco2)c2cnc(S(C)(=O)=O)nc2C(=O)Nc2ccc(F)cc2)cc1,–,–,·,·,·
CC1=CC(C)(C)N2C(=O)C(=Nc3ccc(O)cc3)c3cccc1c32,10µM,?,?,13µM,?
O=C(Nc1cc(S(=O)(=O)Nc2ccccc2F)ccc1Cl)c1ccc(F)cc1F,·,–,·,·,·
O=C(CCNC(=O)c1ccccc1)NCCc1ccc(Cl)cc1,–,–,–,–,–
Cc1ccc(/C=C/C(=O)N2CCN(S(=O)(=O)c3c(C)c(C)cc(C)c3C)CC2)o1,10µM,–,?,–,7.38µM
CCOC(=O)N1CCC(N2C(=O)c3ccccc3C2Nc2ccc(C)cc2)CC1 (centres undefined),–,–,9.3µM,–,·
COC(=O)c1ccccc1NC(=O)Cn1nc(C)c2nn(-c3ccc(Cl)cc3)c(C)c2c1=O,–,–,·,·,·
COCCN1C(=O)N(c2cccc(OC)c2)C(=O)C1CC(=O)Nc1cccc(F)c1 (centres undefined),–,–,4.1µM,?,–
CCCc1cc(SCC(=O)Nc2c(C)n(C)n(-c3ccccc3)c2=O)n2c(nc3ccccc32)c1C#N,1.8µM,–,?,?,·
CCCn1c(=O)n(C)c(=O)c2c(SCC(=O)Nc3cc(C)on3)nc(C(C)(C)C)nc21,–,–,?,·,10.4µM
O=C(Nc1ccc(N2CCN(C(=O)c3ccccc3)CC2)cc1)c1cc2ccccc2o1,–,-66,·,–,12µM
Cc1ccc(S(=O)(=O)/N=C(/Sc2ccccc2C(=O)O)c2ccccc2)cc1,35µM,–,–,·,–
O=C(Nc1ccc([N+](=O)[O-])cc1Cl)c1cc(Cl)ccc1O,–,-98,?,–,?
COc1ccc(Cl)cc1N(C)C(=O)Cn1cnc2sc(C)c(S(=O)(=O)N3CCN(c4ncccn4)CC3)c2c1=O,–,–,·,·,·
CCCCCC(=O)N1C[C@@H](n2cc(-c3ccc(F)cc3)nn2)[C@H](O)C[C@@H]1c1ccc(C)cc1,·,–,·,·,·
COc1ccc(CCNC(=O)c2cc3c(s2)-c2c(C)cccc2OC3)c(OC)c1,–,–,·,·,·
CCCN1CCc2c(sc(NC(=O)CCS(=O)(=O)c3ccccc3)c2C(=O)OC)C1,22.4µM,–,13.1µM,·,?
SMILES,Sm TGR block,HCMV antiviral,Pf growth 96h,Giardia FBPA inh,Pf growth 48h
CCCCCCCCCCCNC(=O)c1ccoc1C,18µM,–,?,–,?
O=c1[nH]c(/C=C/c2cccc([N+](=O)[O-])c2)c([N+](=O)[O-])c(=O)[nH]1,–,–,?,–,?
COc1cccc(C(=O)N2CCC[C@@H]2C(=O)N2CCC[C@H]2C(=O)NCc2ccncc2)c1,·,–,·,·,·
CCN1CCN(C(=O)c2ccc3c(c2)N(Cc2ccccc2)C(=O)c2ccccc2S3(=O)=O)CC1,–,–,–,–,6.57µM
O=C(Nc1ccccc1N1CCOCC1)C1CCCO1 (centres undefined),·,–,·,·,·
CCC(C)(C)n1nnnc1C(c1cc2ccc(OC)cc2[nH]c1=O)N1CCc2ccccc21 (centres undefined),35µM,–,–,–,5.2µM
O=C(CSC1=NNC(c2ccccn2)S1)Nc1cccc(Cl)c1 (centres undefined),–,-78,?,–,?
Cc1nc(N2CCN(c3ccccn3)CC2)c2c(C)c(C(=O)Nc3ccc(F)cc3Cl)sc2n1,–,?,–,·,?
Cc1cccc(C)c1NC(=O)Nc1cccs1,–,–,–,–,·
O=c1[nH]nc(Br)c(=O)n1C(c1ccccc1)c1ccccc1,·,–,·,·,·
C#CCCC(=O)c1ccccc1/C=[N+](\[O-])c1ccccc1,?,–,?,·,1.17µM
O=[N+]([O-])c1cc(-c2nc(-c3ccccn3)no2)ccc1NCc1ccccc1,–,–,·,·,·
Ic1ccc(N2CCN(Cc3c[nH]c4ncccc34)CC2)cc1,–,?,?,–,?
COc1ccc(N2CCN(c3cc(C(=O)NC4CCCCC4)ncn3)CC2)cc1OC,·,–,·,·,·
CCCOc1ccc(-c2nc(C#N)c(NCCCn3ccnc3)o2)cc1,–,?,7.4µM,–,10µM
CCCNC(=O)Nc1nc(C(N)c2ccc(OC)cc2)cs1 (centres undefined),·,–,·,·,·
CN(C)c1oc(-c2ccc(OCc3ccccc3)cc2)nc1C#N,100µM,–,5.2µM,–,–
COC(=O)c1ccc(COc2ccccc2/C=N/Nc2cccc(C(=O)O)c2)cc1,?,–,–,–,–
O=C(CCSCCC(=O)N1CCCC1)N1CCCC1,40µM,–,–,–,–
O=C(c1ccccc1Oc1ccccc1)N1CCN(c2ccccc2)CC1,–,?,15µM,–,?
Cc1ccc(N2C(=O)CC(N(O)C3CC(=O)N(c4ccc(C)cc4)C3=O)C2=O)cc1 (centres undefined),–,–,–,–,–
Oc1c(CN2CCCCC2)cc(COCc2ccccc2)c2cccnc12,35µM,-96,2.1µM,–,1.9µM
O=C(CCc1ccccc1F)N1CCN(c2ccc(C(F)(F)F)cn2)CC1,–,–,–,–,–
CN1C(=O)C(C)(C)N(C(=O)c2cccc([N+](=O)[O-])c2)c2ccccc21,–,–,?,–,–
CCn1ccnc1C(O)c1ccc(N(C)C)cc1 (centres undefined),10µM,–,–,–,–
SMILES,Sm TGR block,HCMV antiviral,Pf growth 96h,Giardia FBPA inh,Pf growth 48h
O=C(NC(=S)Nc1ccccn1)c1cncc(Br)c1,–,–,–,–,–
Cc1cc2c(cc1S(=O)(=O)N(CCN(C)C)Cc1ccco1)OCC(=O)N2,–,–,·,·,·
CCCNC(=O)Cn1cnc2sc(C(=O)NCCN(CC)CC)c(C)c2c1=O,–,–,–,–,–
COc1cc(NS(=O)(=O)c2ccc(NC(=O)C(C)Oc3ccc(Cl)cc3Cl)cc2)nc(OC)n1 (centres undefined),–,–,·,·,·
Cc1ccc(Nc2nc(-c3ccc(F)cc3)cs2)nc1,–,–,–,–,–
COCCn1c(Sc2nc(C)cs2)nc2c1c(=O)[nH]c(=O)n2C,–,–,13µM,–,–
COc1ccc(-c2cc(C(F)F)n3ncc(C(=O)N4CCc5ccccc54)c3n2)cc1,11µM,–,–,–,?
COc1ccc(S(=O)(=O)N2CCc3ccccc32)cc1C(=O)Nc1cccnc1,–,–,2.94µM,–,?
COCCn1c(C)cc(C(=O)CSc2nc3ccccc3s2)c1C,–,-83,–,–,–
